Sampled rows, rich in hits. Any-hit rate of the full collection: about 7.4%.
Rab9 prom act: activators of Rab9 promoter. Huh7 Rab9 promoter-luciferase reporter, luminescence, 24 h. Potency, µM (titrated, usually from 9.22 µM), for inactives: at the highest dose activation, negative = inhibition, hits mostly activators. 320,000 tested, 2.8% active; note: % of control where 0% means no effect; nearly all actives have a fitted effect of over 60% in size
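Promoter activation is measured as luciferase luminescence in Huh7 cells stably transfected with a Rab9 promoter–luciferase construct, following 24 h compound exposure at 37 °C and 10 min reagent incubation at ambient temperature.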
ELG1 genotoxic: genotoxicity induction in ELG1-luciferase HEK293T cells; HEK293T ELG1-luciferase reporter, luminescence, 16 h; Potency, µM (top dose mostly 46 µM), without a hit: top-dose activity change, positive = activation, hits mostly activators; 330,000 tested, 1.3% active; AID 504466; note: % of control where 0% means no effect; nearly all actives have a fitted effect of over 60% in size
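ELG1-luciferase HEK293T cells, 2,000/well; compound pinned in; 16 hr, 37 °C, 5% CO2; ONE-Glo, 30 min RT; luminescence on CCD imager.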
FLuc counter: inhibits or activates purified firefly luciferase, miR-21 counter-screen; 360,000 tested, 6.9% active; purified FLuc, Km substrates, luminescence inhibition; P08659; Potency, µM (titrated, usually from 57.5 µM), for inactives: top-dose activity change, negative = inhibition, usual class: inhibitors;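 note: plate controls were vehicle for no effect and reference inhibitor for full effect; nearly all actives have a fitted effect of over 55% in size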
Target sequence (P08659 whole entry, looked up): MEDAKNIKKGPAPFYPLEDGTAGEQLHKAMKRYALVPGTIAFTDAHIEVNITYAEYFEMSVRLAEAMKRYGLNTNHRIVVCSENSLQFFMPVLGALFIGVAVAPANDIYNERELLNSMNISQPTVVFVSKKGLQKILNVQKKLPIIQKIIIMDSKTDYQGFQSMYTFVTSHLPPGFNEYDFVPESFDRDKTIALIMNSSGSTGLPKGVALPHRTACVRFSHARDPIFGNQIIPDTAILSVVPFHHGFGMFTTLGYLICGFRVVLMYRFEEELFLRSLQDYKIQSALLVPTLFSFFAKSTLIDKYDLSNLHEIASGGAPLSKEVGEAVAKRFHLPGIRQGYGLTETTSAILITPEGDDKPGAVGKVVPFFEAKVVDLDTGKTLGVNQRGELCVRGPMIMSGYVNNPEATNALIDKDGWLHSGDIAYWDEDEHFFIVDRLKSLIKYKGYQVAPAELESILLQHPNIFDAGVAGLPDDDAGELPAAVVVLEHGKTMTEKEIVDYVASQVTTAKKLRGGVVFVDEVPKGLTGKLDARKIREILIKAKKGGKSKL
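Purified P. pyralis luciferase (10nM final) with 10uM D-luciferin and 10uM ATP (Km levels) in 50mM Tris acetate pH 7.5, 10mM Mg acetate, 0.01% Tween-20, 0.05% BSA; qHTS 6-point titration, ~60 µM downward; luminescence read.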
SMN2 splice enh: enhancers of SMN2 splice variant expression; HEK293 SMN2-luciferase splicing reporter, luminescence, 30-36 h; 210,000 tested, 2.8% active; AID 1458; Potency, µM (titrated, usually from 46.1 µM), inactives show at the top dose activity change, positive = activation, actives largely listed as activators; note: % of control where 0% means no effect; nearly all actives have a fitted effect of over 55% in size
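qHTS luciferase splicing reporter: luminescence rises when SMN2 exon 7 is included in transfected HEK293 cells. Compound exposure lasted 30-36 h at 37C, with 4.5 mM final sodium butyrate as control, followed by a ONE-Glo read.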
NPC1 prom act: NPC1 promoter activation | Huh7 NPC1 promoter luciferase reporter, 24 h | 320,000 tested, 2.4% active | AID 485313 | Potency, µM (doses to about 9.22 µM), inactives show at the top dose activation, most hits filed as activators; note: % of control where 0% means no effect; nearly all actives have a fitted effect of over 60% in size
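Huh7 cells stably carrying NPC1 promoter–luciferase, plated in Opti-MEM with 10% FBS for 2 h, were exposed to compound in DMSO for 24 h at 37 °C; luciferase reagent was added for 10 min and luminescence read.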
The depositor's hits bear a star; ? = inconclusive; · = no result shown; [ ] = dose if it differs, or a comment. Calls come from the whole dose curve; as a rule, active = well fitted curve in the direction sought with a large enough effect; inconclusive = small, poorly fitted or top-dose-only effect, or another doubt; inactive = no such curve, though single readings can be large; an effect the other way counts as inactive or inconclusive. Potency is the fitted concentration of half-maximal effect.

SMILES	Rab9 prom act	ELG1 genotoxic	FLuc counter	SMN2 splice enh	NPC1 prom act
Cc1nc2ccc(S(=O)(=O)N(CC(=O)Nc3ccc(F)cc3F)Cc3ccccc3)cc2s1	·	·	-13%	·	·
CSc1ccc(/C=N/NC(=O)c2cccc(O)c2)cc1	3.5µM*	?	4.3µM*	?	?
COC(=O)c1ccc(/C=C(\C#N)c2ccccn2)cc1	0.89µM*	2.6µM*	2.4µM*	?	1.1µM*
Cc1cccc(C)c1OCC(=O)Nc1cccc(C(=O)O)c1	2.5µM*	?	2.1µM*	6.3µM*	1.4µM*
COc1ccc(CCN(C)C(=O)CN2C(=O)NC3(CCCCC3C)C2=O)cc1OC (centres undefined)	3%	-3%	5%	·	-1%
Cc1ccc(C(=O)N2CCN(c3ncnc4c(-c5ccccc5)nsc34)CC2)cc1	-11%	-1%	-14%	-25%	-4%
COc1ccc2nc(NC(=O)c3cnccn3)sc2c1	2.2µM*	?	3µM*	4µM*	3.2µM*
CC(=O)NC12CC3CC(C1)CC(C(=O)OCC(=O)NC(=O)c1cccn1C)(C3)C2	-4%	11%	-19%	?	-1%
CN1CCc2cc(NC(=O)Nc3cccnc3)ccc21	?	·	·	?	9.2µM*
O=C(CCOc1ccccc1)Nc1ccc(Br)cc1	3.2µM*	17%	?	·	?
O=C(CCCN1C(=O)/C(=C/c2ccccc2Cl)SC1=S)NNC(=O)c1cccnc1	-11%	-5%	13µM*	·	-12%
O=[N+]([O-])c1ccccc1S(=O)(=O)Nc1cccc(-c2ccc(N3CCCC3)nn2)c1	20%	?	17µM*	·	23%
Cc1cc(C)n(-c2ccc(C(=O)Nc3ccccn3)cc2)n1	0.5µM*	?	6µM*	1.6µM*	0.89µM*
c1ccc([C@H](CCN2CCCC2)c2ccccn2)cc1	·	·	·	-4%[9.22 µM]	·
C[C@H]1Cc2c(COc3ccccc3)nc3c(c2CO1)CN(C(=O)C1CC1)CC3	·	·	·	5%[9.22 µM]	·
CC(CNC(=O)c1nnc(Cc2ccc(F)cc2)o1)c1ccccc1 (centres undefined)	·	·	-8%	·	·
Cn1nc(C(=O)Nc2cc(F)ccc2F)c2c1-c1ccccc1SC2	·	·	-1%	·	·
CCOC(=O)c1ccc(NC(=S)Nc2ccc(C)cc2)cc1	-11%	14%	?	-6%	10%
COc1ccccc1NC(=S)NNC(=O)c1ccc(Cl)cc1Cl	28%	4%	11µM*	16µM*	12%
Fc1cccc2sc(Nc3nc4cc5c(cc4s3)OCCO5)nc12	0.71µM*	1.2µM*	1.2µM*	?	4µM*
Cc1ccc(S(=O)(=O)c2c(Nc3cc(C)ccc3C)sc(C(=O)c3ccc4c(c3)OCO4)c2N)cc1	·	·	-4%	·	·
Cn1ccnc1C[C@@](C)(O)c1ccccc1	·	·	·	-12%[9.22 µM]	·
COc1ccc(NC(=O)C2CCN(S(=O)(=O)c3c(C)noc3/C=C/c3ccco3)CC2)cc1	·	·	-4%	4%	·
COc1ccc(-c2cc(C(=O)N3CCc4ccccc4C3)no2)cc1	-4%	24%	17µM*	2%	1%
CCOC(=O)Cc1csc(NC(=O)Nc2ccc(OC(F)(F)F)cc2)n1	-13%	-7%	2.4µM*	·	-1%
SMILES	Rab9 prom act	ELG1 genotoxic	FLuc counter	SMN2 splice enh	NPC1 prom act
CCC(C)(C)NC(=O)C(c1ccc(OC)cc1)N(Cc1cccs1)C(=O)CCC(=O)Nc1cc(C)on1 (centres undefined)	0.63µM*	-5%	2%	-12%	-6%
COc1ccc(C(=O)Nc2ccc(C(F)(F)F)n(C)c2=O)cc1	2.2µM*	?	?	14µM*	2.8µM*
O=C(Nc1cccc(-c2nc3ccccc3s2)c1)c1cccs1	3%	-1%	13µM*	?	-2%
CC(C)C1COc2cc3oc(=O)ccc3cc2O1 (centres undefined)	·	·	·	8%	·
Cc1ccc(C(=O)Nc2ccc(S(=O)(=O)N3CCOCC3)cc2)cc1C	0%	0%	0%	·	-8%
CCNc1ncc2nc(-c3cc(F)cc(F)c3)c(=O)n(Cc3cccs3)c2n1	·	·	·	5%	·
O=C(Nc1sc2c(c1C(=O)O)CCCCC2)c1ccccc1F	4µM*	-7%	11µM*	5.6µM*	3.2µM*
O=C(Nc1ccccc1O)c1ccccc1O	20%	-12%	9.5µM*	-3%	?
CCSc1nnc(NC(=O)CCN2C(=O)C3CCCCC3C2=O)s1 (centres undefined)	21%	13%	-4%	·	12%
CCOc1ccc(CNCc2c(C(=O)O)n(Cc3ccccc3F)c3cc(OC)ccc23)cc1	·	·	-17%	·	·
CC1CCC2(CC1)NC(=O)N(CC(=O)Nc1ccc3c(c1)OCCO3)C2=O (centres undefined)	3.5µM*	?	27µM*	?	?
O=C(Nc1ccc(N2CCN(c3ccc(C(F)(F)F)cn3)CC2)nc1)c1cccs1	-8%	?	-4%	·	1%
Cc1cc(/C=C2/NC(=S)NC2=O)c(C)n1-c1cccnc1	?	21%	5.4µM*	?	24%
Cn1nnc(NC(=O)c2cccc(F)c2)n1	-1%	5%	1%	-9%	-3%
COc1ccccc1NC(=O)NC(=O)c1ccccc1	?	?	1.2µM*	·	2.5µM*
CC(C)Cc1ccc(/C=C/C(=O)N2CCOCC2)cc1	2.2µM*	?	11µM*	13µM*	2.8µM*
Cc1cc(C)cc(NC(=O)C(Cc2ccccc2)N2Cc3ccccc3C2=O)c1 (centres undefined)	·	·	-9%	·	·
CN(C)c1ccc(/C=N/NC(=O)c2cc(-c3ccc4c(c3)OCO4)n[nH]2)cc1	-6%	4%	12µM*	·	?
CNC(=S)N1N=C2c3ccccc3CCC2C1c1ccccc1Cl (centres undefined)	-6%	-3%	-4%	·	-6%
O=C(Nc1nc2nccc(-c3ccccc3)n2n1)c1ccccc1	2.5µM*	?	?	·	2.8µM*
Cc1ccc2nc(-c3cccnc3)oc2c1	1.3µM*	?	8.5µM*	?	?
N#Cc1ccc(C(=O)NC2=NCCS2)cc1	?	16%	?	·	?
O=C(COc1coc(CN2CCc3ccccc3C2)cc1=O)Nc1ccc(F)cc1F	-2%	-5%	1%	·	-5%
CC1(C)Cc2ccccc2C(N/N=C/c2ccc(Cl)cc2)=N1	-3%	-5%	17µM*	-8%	-2%
Cc1ccc(C(=O)Nc2ccccc2C(=O)NC(Cc2c[nH]c3ccccc23)C(=O)O)cc1 (centres undefined)	21%	9%	11µM*	23%	11%
COc1ccc(C(CNC(=O)c2ccc(-c3nc4ccccc4s3)o2)N2CCCC2)cc1 (centres undefined)	1%	-3%	19µM*	·	-1%
O=C(NCC1CCCO1)c1ccccc1-c1nc(-c2ccccc2F)no1 (centres undefined)	-3%	1%	?	·	3%
NC(N)=NCCC[C@H](NC(=O)CC1(CC(=O)N2CCN(C3c4ccccc4NC(=O)c4ccccc43)CC2)CCCC1)C(=O)NCCn1c(=O)n(-c2ccccc2)n(-c2ccccc2)c1=O (some centres undefined)	·	·	·	12%	·
COc1cccc(NC(=O)CN(C)C(=O)CSc2nc(C)cc(C)n2)c1	1%	0%	5%	·	-2%
